In the library only some 17% were active in any assay of this set; here they are far more common.
DT40 TDP1 CPT: qHTS for Inhibitors of human tyrosyl-DNA phosphodiesterase 1 (TDP1): qHTS in cells in presence of CPT | chicken DT40 Tdp1-/-;hTDP1 cells + 20 nM CPT, ATP luminescence, 48 h | Potency, µM (titrated, usually from 46.2 µM), for inactives: top-dose activity change, negative = growth inhibition, most hits filed as inhibitors | 12% of 420,000 active; further: on the % scale 0 is the no-effect control and ±100 the full control effect; nearly all actives have a fitted effect of over 55% in size
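Chicken DT40 Tdp1-/- cells complemented with human TDP1, 400 cells/well, exposed to compounds plus 20 nM camptothecin for at least 48 h at 37 C; viability read as ATP content by CellTiter-Glo luminescence.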
S2 tox: Viability Counterscreen for Primary qHTS for Inhibitors of ATXN expression | S2 cells (HEK-293 line with an ATXN2-luciferase reporter) viability, CellTiter-Fluor protease fluorescence, 24 h | Potency, µM (series often up to 56.7 µM), hits mostly cytotoxic | 0.49% of 400,000 active; further: nearly all actives have a fitted effect of over 40% in size
ATXN2 expr inh: Primary qHTS for Inhibitors of ATXN expression; HEK-293 ATXN2-luciferase reporter, luminescence, 24 h; Potency, µM (titrated, usually from 57 µM), inactives show at the highest dose activity change, negative = inhibition, most hits filed as inhibitors; 0.72% of 360,000 active; AID 1745845, 2022; further: on the % scale 0 is the no-effect control and ±100 the full control effect; nearly all actives have a fitted effect of over 55% in size
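ATXN2-luciferase reporter cells (luciferase flanked by upstream and downstream ATXN2 gene portions) were treated 24 h at 37 °C with compounds at up to 57 uM. SteadyGlo luminescence gave expression; GF-AFC fluorescence gave viability.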
HepG2 viability: qHTS for Inhibitors of TGF-b: Cytotox Counterscreen; 0.76% of 410,000 active; HepG2 CAGA-GFP viability, ATP luminescence, 18 h; Potency, µM (highest dose often 46.1 µM), without a hit: top-dose activity change, negative = cytotoxicity, most hits filed as cytotoxic
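HepG2 CAGA-GFP cells (1000/well, DMEM with 1% FBS) received compound, then TGF-beta at 500 pg/mL final, and were incubated 18 hours at 37 degrees C. Viability was read by CellTiter-Glo luminescence. Media-only wells were set as complete cell-killing and DMSO as no toxicity.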
DT40 TDP1 no CPT: qHTS for Inhibitors of human tyrosyl-DNA phosphodiesterase 1 (TDP1): qHTS in cells in absence of CPT; DT40 Tdp1-/- hTDP1 cells, no CPT, ATP luminescence, 48 h; AID 686978, 2013; Potency, µM (top dose mostly 46.2 µM), for the others: at the highest dose activity change, negative = growth inhibition, actives largely listed as inhibitors; 15% of 420,000 active; further: on the % scale 0 is the no-effect control and ±100 the full control effect; nearly all actives have a fitted effect of over 55% in size
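Growth kinetics read by CellTiter-Glo luminescence after ≥48 hr at 37 °C. Cells: DT40 Tdp1-/- stably carrying human TDP1, 400 per well, compound exposure in the absence of CPT (DMSO vehicle).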
TGFb SMAD3 inh: qHTS for Inhibitors of TGF-b; HepG2 CAGA-GFP TGF-b/SMAD3 reporter, GFP fluorescence, 18 h; TGF-beta stimulated, 500 pg/mL final; Potency, µM (series often up to 46.1 µM), inactives show at the top dose activity, negative = inhibition, hits mostly inhibitors; 1.2% of 410,000 active; AID 588855, 2011; further: on the % scale 0 is the no-effect control and ±100 the full control effect; nearly all actives have a fitted effect of over 65% in size
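HEPG2 CAGA-GFP, 1000 cells/well; 2 h settle, 37 C; cpd via pin tool; TGF-b 500 pg/mL final; 18 h, 37 C; GFP imaging ex488/em500-530; %Activity normalised to -TGF-b and +DMSO controls; CRC fit, curve class.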
Starred values were filed as active, the others as inactive; i = inactive; u = inconclusive; x = not tested or not shown; [ ] = another dose, or the depositor's remark. The call rests on the fitted dose curve; in most records, active means well fitted curve in the direction sought with a large enough effect; inconclusive means small, poorly fitted or top-dose-only effect, or another doubt; inactive means no such curve, though single readings can be large; an effect the other way counts as inactive or inconclusive. Potency means the concentration at half of the fitted maximal effect.

SMILES	DT40 TDP1 CPT	S2 tox	ATXN2 expr inh	HepG2 viability	DT40 TDP1 no CPT	TGFb SMAD3 inh
CN1CCc2c(sc(NC(=O)c3ccc(S(=O)(=O)N4CCOCC4)cc3)c2C(N)=O)C1	-22.3%	i	-6.0%	3.2%	-30.0%	-1.3%
CCC(C)Sc1ccc([C@@H]2[C@H]3C(=O)N(CC)C(=O)[C@H]3[C@]3(C(=O)OC)CCCN23)cc1OC (stereo not given in full)	23.1µM*	i	-2.8%	-4.9%	23.1µM*	-18.0%
Cc1cccc2nc(-c3cccnc3)c(Nc3ccccc3)n12	-28.3%	u	u	-40.6%	u	u
CCC(OC(=O)c1ccc(S(C)(=O)=O)c([N+](=O)[O-])c1)C(=O)NC1C2CC3CC(C2)CC1C3 (stereo not given)	x	6.31µM*	u	5.62µM*	x	4.47µM*
CC(=O)Nc1nnc(S(=O)(=O)N2CCN(c3ccc(Cl)cc3[N+](=O)[O-])CC2)s1	-18.8%	i	-19.5%	3.1%	16.8%	-1.1%
Cc1ccc(-c2c(CN3CCN(c4cc(Cl)ccc4C)CC3)csc2C)cc1	16.4µM*	x	x	-15.9%	u	u
COc1ccc(CCNC(=O)c2cnc3sc(N4CCOCC4)nn3c2=O)cc1OC	-18.3%	i	10.2%	-22.0%	-19.5%	-1.4%
COc1ncnc2c1ncn2CCCNCCCN1CCCC1=O	4.3%	i	-7.3%	-9.8%	-22.6%	-4.0%
CC(C)(C)c1ccc(C(=O)NCc2nnc(SCC(=O)NC3CCCCC3)o2)cc1	8.2µM*	i	4.9%	8.3%	20.6µM*	-2.6%
CCOC(=O)C1(Cc2ccc(OC)cc2)CCN(C(=O)CCN2CCCC2=O)CC1	-10.8%	i	x	15.3%	-7.9%	-2.3%
Cc1ccc(NC(=O)c2ccc(F)c(S(=O)(=O)N3CCc4ccccc4C3)c2)cc1F	u	x	x	-9.0%	23.1µM*	u
Nc1cc(N)cc(-c2nc3ccccc3[nH]2)c1	10.3µM*	i	2.3%	5.3%	18.4µM*	-0.6%
CC(C)CCNC(=O)COc1ccc(C(=O)c2ccccc2)cc1	18.4µM*	i	-20.9%[11.3 µM]	-10.1%	u	-20.1%
Clc1ccc(-c2csc(N/N=C/c3ccco3)n2)cc1	u	u	6.6%	1.4%	7.31µM*	7.3%
Cc1nc(OCc2ccccc2)c2ccccc2n1	u	i	-28.3%	-18.4%	u	9.1%
CCC1CN(CC(=O)N(C)Cc2nc3ccccc3[nH]2)Cc2cc(OC)ccc2O1 (stereo not given)	-9.7%[9.04 µM]	i	x	x	-19.5%	x
CC(CCc1ccc(O)cc1)NCCc1ccc(O)c(O)c1 (stereo not given)	26.6µM*	u	u	-4.5%	15µM*	0.0%
Cc1ccc(CC(=O)NC2CCN(Cc3ccccc3)CC2)cc1	-7.5%	i	-2.7%	-1.5%	-14.0%	-0.1%
Cc1ccc(CN2CCSc3ccc(C(=O)NCC4CCCO4)cc32)cc1 (stereo not given)	u	i	6.0%	2.1%	u	-5.0%
O=C(N/N=C/c1cccc(O)c1)c1ccc(NC(=O)c2cccc([N+](=O)[O-])c2)cc1	u	i	x	-16.2%	18.4µM*	-4.5%
COc1ccc(OCC(O)CN(CC(O)COc2ccc(OC)cc2)c2cccc(O)c2)cc1 (stereo not given)	u	i	-7.8%	10µM*	-47.1%	-28.4%
COCCNC(=S)N/N=C(\C)c1ccccc1O	0.0259µM*	i	8.9%	-95.4%	0.082µM*	5.62µM*
COc1ccc(OC)c(Nc2cc(C)nc3ccccc23)c1	18.4µM*	u	u	-27.1%	18.4µM*	u
COc1ccc(CCNC(=O)c2ccc(Cn3c(=O)[nH]c4cc(OC)c(OC)cc4c3=O)cc2)cc1OC	-26.3%	i	-12.1%	-5.7%	-19.3%	-13.3%
CC1=C(C(=O)OC2CCCC2)C(c2coc3ccccc3c2=O)C2=C(CCCC2=O)N1 (stereo not given)	-18.7%	u	-11.6%	-14.0%	0.411µM*	27.3%
SMILES	DT40 TDP1 CPT	S2 tox	ATXN2 expr inh	HepG2 viability	DT40 TDP1 no CPT	TGFb SMAD3 inh
NC(=O)c1ccsc1NC(=O)COC(=O)c1ccc([N+](=O)[O-])o1	u	i	-6.7%	-1.8%	-9.5%	-4.1%
Cc1cccc(CC(Cc2nc3ccccc3[nH]2)c2nc3ccccc3[nH]2)c1 (stereo not given)	16.4µM*	u	u	-20.5%	u	u
Cc1cc(Nc2cccc(Cl)c2)nc(NCc2ccccc2)n1	5.8µM*	u	-23.6%	-93.8%	3.66µM*	17.8µM*
Brc1ccc(-c2cn3nc4c(nc3n2)CCCC4)cc1	-11.2%	u	-19.9%	-11.2%	u	22.6%
COc1c(Cl)c(=O)oc2ccc(Cl)cc12	-14.2%	i	x	-0.6%	-1.6%	0.1%
COc1cccc(OC)c1C(=O)Nc1ccccc1N1CCCC1	-13.0%	i	-2.0%	-10.3%	-21.5%	4.1%
COc1cc(CNc2ccc(C)c(C)c2)cc(OC)c1OC	2.06µM*	i	-16.6%	-17.6%	1.3µM*	u
O=c1c(-c2cccs2)nc2ccccc2n1C(c1ccccn1)c1nc2ccccc2[nH]1 (stereo not given)	u	x	x	x	14.6µM*	x
COc1ccccc1OCC(=O)N/N=C(\C)c1ccc2ccccc2c1	u	i	x	-14.6%	u	-0.9%
Cc1ccc(N(C)C(=O)c2sc3nc4n(c(=O)c3c2C)CCCC4)cc1C	23.1µM*	x	x	-60.1%	18.4µM*	-24.9%
COc1ccc(-c2c(C(=O)c3ccccc3)[nH]c(N)c2C(N)=O)cc1OC	u	i	41.5%	x	-3.8%	x
Oc1ccc(Cl)cc1CN1CCOc2c(O)cc(-c3nc4ccccc4s3)cc2C1	-13.8%[9.04 µM]	u	x	x	u	x
FC(F)C(F)(F)Oc1cccc(Nc2nccn3c(-c4cccc5ccccc45)cnc23)c1	16.4µM*	i	-13.0%	-2.4%	u	-22.0%
Cc1cccc(N2CCN(C(=O)CN3CCSc4ccccc43)CC2C)c1 (stereo not given)	x	u	-1.0%	-16.6%	x	-5.3%

Bioassay records as filed in PubChem BioAssay.
